Compound activity deposited in PubChem BioAssay by National Center for Advancing Translational Sciences (NCATS).
TDP1 cell CPT – qHTS for Inhibitors of human tyrosyl-DNA phosphodiesterase 1 (TDP1): qHTS in cells in presence of CPT; AID 686979, 2013; Potency, µM (top dose mostly 46.2 µM), for inactives: top-dose activity change, negative = growth inhibition, actives largely listed as inhibitors; hit rate 12% among 420,000; chicken DT40 Tdp1-/-;hTDP1 cells + 20 nM CPT, ATP luminescence, 48 h; note: nearly all actives have a fitted effect of over 55% in size
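Chicken DT40 Tdp1-/- cells stably complemented with human TDP1 were seeded at 400 cells/well in medium containing 20 nM camptothecin, exposed to pin-transferred compounds, and grown at 37 °C for at least 48 hr. Viability was read as ATP luminescence.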
ALOX12 inh – Primary qHTS assay for inhibitors of human arachidonate 12S-lipoxygenase (ALOX12): Round 2 | Polyunsaturated fatty acid lipoxygenase ALOX12 (Homo sapiens), P18054 | purified 12hLO, xylenol orange hydroperoxide absorbance | Potency, µM (doses to about 108 µM), for the others: top-dose activity change, negative = inhibition, usual class: inhibitors | hit rate 1.1% among 580,000 | AID 1671190, 2021
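Purified human 12hLO at 150 nM in 25 mM Hepes, 0.01% Triton X-100, pH 7.0, preincubated 15 min at room temperature with compound. Reaction started with 40 uM arachidonic acid, 30 min at room temperature. Hydroperoxide measured by Fe-xylenol orange, 573/405 nm absorbance ratio.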
VP16 counter – VP16 counterscreen qHTS for inhibitors of ROR gamma transcriptional activity. Potency, µM (doses to about 53.6 µM), for inactives: at the top dose activity, negative = inhibition, usual class: inhibitors. hit rate 3.5% among 310,000. AID 2546, 2010. Drosophila S2 Gal4-VP16 UAS-luciferase, luminescence, 20 h;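 note: Gal4-VP16 expression switched on by copper sulfate through the metallothionein promoter; nearly all actives have a fitted effect of over 50% in size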
DT40 TDP1 no CPT – qHTS for Inhibitors of human tyrosyl-DNA phosphodiesterase 1 (TDP1): qHTS in cells in absence of CPT. DT40 Tdp1-/- hTDP1 cells, no CPT, ATP luminescence, 48 h. Potency, µM (highest dose often 46.2 µM), for inactives: top-dose activity change, negative = growth inhibition, usual class: inhibitors. hit rate 15% among 420,000; note: nearly all actives have a fitted effect of over 55% in size
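A cellular qHTS used chicken DT40 cells lacking endogenous Tdp1 but carrying stably transfected human TDP1. Compounds were applied without camptothecin, and cell growth kinetics were judged by ATP-dependent luminescence after ≥48 hr.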
ELG1 repair inh – qHTS screen for small molecules that inhibit ELG1-dependent DNA repair in human embryonic kidney (HEK293T) cells expressing luciferase-tagged ELG1 | HEK293T ELG1-luciferase reporter, luminescence, 16 h; DNA damage induced by 5-fluorouridine | Potency, µM (top dose mostly 46.1 µM), inactives show at the highest dose activity change, negative = inhibition, most hits filed as inhibitors | hit rate 2.3% among 330,000; note: nearly all actives have a fitted effect of over 55% in size
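Overnight (16 hr) co-exposure of 2,000 cells/well to 5-fluorouridine and compound at 37 °C preceded detection. Luciferase was quantified via ONE-Glo luminescence; loss of signal denotes inhibition.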
RORg inh – qHTS for inhibitors of ROR gamma transcriptional activity. Drosophila S2 Gal4-RORgamma UAS-luciferase reporter, 20 h. Potency, µM (top dose mostly 53.6 µM), for inactives: at the top dose activity change, negative = inhibition, usual class: inhibitors. hit rate 5.4% among 310,000. AID 2551, 2010; note: nearly all actives have a fitted effect of over 60% in size
Target sequence (P51450 whole entry, looked up, the tested form may be a part): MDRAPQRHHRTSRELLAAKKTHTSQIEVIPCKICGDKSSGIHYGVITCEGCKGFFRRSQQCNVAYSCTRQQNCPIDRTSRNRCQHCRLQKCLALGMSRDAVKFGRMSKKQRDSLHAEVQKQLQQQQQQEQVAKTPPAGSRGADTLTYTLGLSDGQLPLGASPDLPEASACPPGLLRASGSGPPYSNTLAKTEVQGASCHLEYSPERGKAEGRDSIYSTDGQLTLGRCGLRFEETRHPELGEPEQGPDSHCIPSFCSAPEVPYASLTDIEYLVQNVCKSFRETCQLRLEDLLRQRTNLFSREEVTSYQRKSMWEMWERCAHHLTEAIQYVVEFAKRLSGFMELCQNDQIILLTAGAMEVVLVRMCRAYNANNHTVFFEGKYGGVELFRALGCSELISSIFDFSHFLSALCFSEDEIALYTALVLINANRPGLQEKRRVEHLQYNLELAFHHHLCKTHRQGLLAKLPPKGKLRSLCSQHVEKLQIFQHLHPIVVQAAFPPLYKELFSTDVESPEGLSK
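Schneider cells (Drosophila), stable Gal4 DBD–ROR gamma + UAS-luc; 1 hr cmpd preincubation; Cu2+ induction 700 uM final; 20 hr ambient; luminescence.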
The depositor's hits bear a star; u = inconclusive; x = no result given; [ ] = another dose, or the depositor's remark. An excerpt weighted towards active compounds, which were near 15% of everything screened. Calls come from the whole dose curve; as a rule, active = well fitted curve in the direction sought with a large enough effect; inconclusive = small, poorly fitted or top-dose-only effect, or another doubt; inactive = no such curve, though single readings can be large; an effect the other way counts as inactive or inconclusive. % is set by controls: 0 for no effect and ±100 for the full control effect; potency is the fitted concentration of half-maximal effect.

SMILES	TDP1 cell CPT	ALOX12 inh	VP16 counter	DT40 TDP1 no CPT	ELG1 repair inh	RORg inh
C/C(=N\N=C1/NC(=O)C(C)S1)c1ccc([N+](=O)[O-])cc1 (configuration not stated)	0.1%	8.2%	5.0%	-23.7%	15.6%	u
CC(C)CCn1c(SCc2c(F)cccc2Cl)nc2ccsc2c1=O	-24.2%	0.0%	x	7.7%	x	x
COc1ccc2c(c1)c(CC(=O)OCC(=O)O)c(C)n2C(=O)c1ccc(Cl)cc1	1.1%	-15.9%	1.5%	-6.1%	9.7%	6.3%
COc1ccc2nc3n(c2c1)[C@@H](CNC(=O)c1ccccn1)COC3	x	34.9%[176 µM]	x	x	x	x
Cc1noc([C@@H]2CN(C(=O)CC(C)(C)C)C[C@H]2CO)n1	x	58.0%	x	x	x	x
COC(=O)[C@@]12C[C@@H](CC(=O)N3CCOCC3)C(=O)N(Cc3cccc4ccccc34)C1=CCC(C)(C)C2	16.4µM*	-1.9%	x	u	x	x
CCCCCCCn1c2c(c(=N)c3c1CCC3)CCCC2	0.411µM*	u	5.62µM*	0.326µM*	u	6.31µM*
Cc1ccc(C)c(S(=O)(=O)N2CCc3ccccc32)c1	x	19.3%	x	x	x	x
COc1cc(-n2ccc3c(nnc4c(-c5cccc(Cl)c5)c(C)nn43)c2=O)cc(OC)c1OC	x	1.4%	x	x	x	x
Cc1ccccc1CNC(=O)c1cnc2sc(N3CCOCC3)nn2c1=O	u	-19.0%	x	u	x	x
CC1CCC(Nc2nc3c(-c4cccc(C(F)(F)F)c4)nnn3c3ccccc23)CC1 (configuration not stated)	u	-13.9%	x	29.1µM*	x	x
S=c1nc(-c2ccc(Br)cc2)[nH]c2ccccc12	-18.4%	-1.0%	-4.0%	u	u	u
CC(C)c1ccccc1Cc1cc(C(=O)Nc2ccc(S(=O)(=O)c3ccccc3C(C)(C)C)cc2)c(O)c(O)c1O	x	9.68µM*	x	x	x	x
COc1cccc(-n2cnnc2SC(C)C(=O)Nc2cccc(C(C)=O)c2)c1 (configuration not stated)	x	7.6%	x	x	x	x
CCCCN(C)Cc1c(O)ccc2c(-c3ccccc3)cc(=O)oc12	u	-9.3%	18.4%	14.6µM*	2.7%	13.9%
C=CCC[C@@H](Cc1ccc(F)cc1)C(=O)OCCNC(=O)[C@@H](CC=C)CC(=O)N[C@H](CO)Cc1ccccc1	20.6µM*	-8.8%	x	u	u	x
CC(C)Nc1nc(C(=O)Nc2ccc3cc[nH]c3c2)cs1	x	37.4%	x	x	x	x
CCn1ccc(C(=O)N2CCC(N3C(=O)C(OC)C34CCOCC4)CC2)n1 (configuration not stated)	x	59.1%	x	x	x	x
CCCNS(=O)(=O)c1cc(-c2nnc3c4ccccc4c(C)nn23)ccc1OC	-9.5%	-15.0%	x	-18.6%	x	x
O=C1c2ccccc2C(Nc2cccc(C(F)(F)F)c2)N1Cc1ccco1 (configuration not stated)	23.1µM*	u	u	16.4µM*	u	4.4%
O=C(CSCc1ccccc1Br)NNC(=S)NCc1ccco1	11.7%	44.7µM*	10µM*	4.3%	-1.8%	u
COC(=O)c1c(NC(=O)C(Cl)Cl)sc2c1C(C(=O)OC)CC2 (configuration not stated)	u	61.1%	7.94µM*	u	u	3.98µM*
c1ccc(-c2nc3cc4ccccc4cc3[nH]2)nc1	u	1.9%	3.16µM*	u	u	2.82µM*
CCOc1ccc(C)cc1S(=O)(=O)n1cnc2ccccc21	5.17µM*	7.9%	-8.9%	4.11µM*	u	-4.9%
ON=C1c2ccccc2-c2ccc(F)cc21	u	-6.1%	x	18.4µM*	x	x
SMILES	TDP1 cell CPT	ALOX12 inh	VP16 counter	DT40 TDP1 no CPT	ELG1 repair inh	RORg inh
O=C(c1ccc(F)c(Cl)c1)N1CCC[C@H]1c1nc(-c2ccccc2)no1	x	0.5%	x	x	x	x
O=C1CCCc2nc(N3CCN(C(c4ccccc4)c4ccccc4)CC3)ncc21	16.4µM*	0.0%	-1.4%	20.6µM*	u	27.6%
CC(C)CC(=O)Nc1ncc([N+](=O)[O-])s1	-18.8%	u	u	u	u	43.6%
Cc1ccc(C)c(Cn2c(=O)n(CCCC(=O)NCc3ccco3)c(=O)c3sccc32)c1	23.1µM*	20.9%	-15.3%	11.6µM*	u	15.5%
COCCNC(=O)C1CC(c2cccc(OC)c2)=NO1 (configuration not stated)	6.1%	18.5%	-14.8%	u	9.3%	-3.2%
CC(C)c1ccc(-c2noc(SCC(=O)N3CCN(c4ccc(F)cc4)CC3)n2)cc1	-22.1%	-8.9%	x	-16.5%	x	x
COc1ccc(-c2nnc(NC(=O)c3ccc([N+](=O)[O-])o3)o2)c(OC)c1	u	433.0%	6.31µM*	18.4µM*	-3.8%	7.08µM*
